Data reported in PubChem BioAssay (Tox21).
Inconclusive results are not listed. Where a call stands in place of a potency, no number is given. Values without a mark were called inactive. Active and inactive are the calls of the source. The call rests on the fitted dose curve; in most records, active means well fitted activation curve with a large enough effect in the repeat runs; inconclusive means weak or mixed curves; inactive means flat fitted curve, though single readings scatter.

Test: A CellTox Green Cytotoxicity Assay to monitor cytotoxicity in HEK293 cells - 8 hour (AID 1224884); further: nearly all actives have a fitted effect of over 35% in size
Conditions: CellTox Green fluorescence; series mostly up to 76.8 µM
Description: National Center for Advancing Translational Sciences [NCATS]
NIH Chemical Genomics Center [NCGC]
U.S. Environmental Protection Agency [EPA]
National Institutes of Environmental Health Sciences [NIEHS]
National Toxicology Program [NTP]
Cell-based models are critical for drug discovery. Determining the natural cytotoxic effects resulting from test compounds is an essential research activity. A CellTox Green Cytotoxicity Assay to monitor cytotoxicity in real time of continues cell culture during 40 hours of the compound treatment was used to screen Tox21 10K library compounds in Hek293 cells. CellTox Green Cytotoxicity Assay is a nonlytic, homogeneous, biofluorescent method to measure cytotoxicity in cell culture after experimental manipulation. The assay system uses a proprietary asymmetric cyanine dye that is excluded from viable cells but preferentially stains the dead cell's DNA. […] Viable cells produce no appreciable increases in fluorescence. Therefore, the fluorescence signal produced by the binding interaction with dead cell DNA is proportional to cytotoxicity.
The mixture of Hek293 cell suspension and reagents were dispensed at 600cells/6 ul/well in 1536-well tissue culture treated black solid bottom plates using a Multidrop dispenser. After the assay plates were incubated at a 37 C/5% CO2 incubator for 5 hours, 23 nL of compounds dissolved in DMSO, positive and negative controls was transferred to the assay plate by a pintool work station. The plates were incubated at 37 C for 40 hours. The fluorescence intensity were measured at 0h, 8h, 16h, 24h, 32h and 40h time points using ViewLux plate reader during compound treatment.

Structure (SMILES)	Potency	cytotoxicity increase
CN1CC(=O)NC1=N	inactive	
C=C1CC[C@H]2C[C@@H]1C2(C)C	inactive	
CCCN1CCCC[C@H]1C(=O)Nc1c(C)cccc1C	inactive	
Nc1cc(=O)[nH]c(N)n1	inactive	
C[N+](C)(C)CC(O)CC(=O)[O-] (stereo not given)	inactive	
CC(=O)OC/C=C(\C)CC/C=C(\C)CCC=C(C)C	inactive	
CCOC(=O)c1cccc(N)c1	inactive	
CCCCCCCCCCCC	inactive	
NCCc1cnc[nH]1	inactive	
CS(=O)(=O)O	inactive	
CC(=O)OCC(=O)[C@@]1(O)CCC2C3CCC4=CC(=O)CC[C@]4(C)C3[C@@H](O)C[C@@]21C (stereo not given in full)	inactive	
CN1CCC(=C2c3ccccc3CC(=O)c3sccc32)CC1	inactive	
O=C(O)CCCl	inactive	
CC(=O)c1ccccc1O	inactive	
Oc1ccc(C2CNCCc3c2cc(O)c(O)c3Cl)cc1 (stereo not given)	inactive	
Nc1c[n+](N2CCOCC2)no1	inactive	
CCCCOCCOCCOCCCC	inactive	
COC(=O)CC(C)=O	inactive	
O=C(O)CN(CCOCCOCCN(CC(=O)O)CC(=O)O)CC(=O)O		1.88% [at 0.29 µM]
CCCCC/C=C\CCC=O	inactive	

Structure (SMILES)	Potency	cytotoxicity increase
Cc1nc2c([nH]1)c(=O)n(C)c(=O)n2Cc1ccco1	inactive	
O=S(O)CO	inactive	
CC(=O)N(CC(O)CO)c1c(I)c(C(=O)NCCO)c(I)c(C(=O)NCC(O)CO)c1I (stereo not given)	inactive	
CCC(=O)OC(C)c1ccccc1 (stereo not given)	inactive	
O=C(O)c1ccccc1OP(=O)(O)O	inactive	
O=[N+]([O-])c1ccc(F)cc1F	inactive	
CC(C)NCCCC1(C(N)=O)c2ccccc2-c2ccccc21	inactive	
O=C(O)CNC(=O)c1ccc([N+](=O)[O-])cc1	inactive	
CCSC(=O)N(CC(C)C)CC(C)C	inactive	
Cn1cc(S(C)=O)c(=O)c2ccc(F)cc21 (stereo not given)	inactive	
N=c1nc(N2CCCCC2)cc(N)n1O	inactive	
CCC(C)S (stereo not given)		0.141% [at 2.72 µM]
CCC=O	inactive	
NC(=O)c1cn(Cc2c(F)cccc2F)nn1	inactive	
CC(=O)OCC(CCn1cnc2cnc(N)nc21)COC(C)=O	inactive	
C/C=C(\C)C#N	inactive	
CC(=O)CC(C)C	inactive	
NC(=O)COCCN1CCN(C(c2ccccc2)c2ccc(Cl)cc2)CC1 (stereo not given)	inactive	
NS(=O)(=O)c1ccccc1Cl	inactive	
CCOC(=O)CC(C)=O	inactive	
